This is one part of a sample in which hits are shown more often than they occur.
Marburg entry inh = qHTS for inhibitors of binding or entry into cells for Marburg Virus; AID 540276, 2011; Marburg virus pseudotyped entry inhibition, cell reporter; Potency, µM (doses to about 37.8 µM), hits mostly inhibitors; 300,000 compounds, 1.8% hits; calls by dose curve; tested in HEK293 cells
Lassa entry inh = qHTS for Inhibitors of binding or entry into cells for Lassa Virus | Lassa virus pseudotype entry inhibition, cell reporter | Potency, µM (top dose mostly 37.9 µM), usual class: inhibitors | AID 540256, 2011 | 300,000 compounds, 1.2% hits; calls by dose curve; tested in HEK293 cells; note: nearly all actives have a fitted effect of over 50% in size
CHX counter = Cycloheximide Counterscreen for Small Molecule Inhibitors of Shiga Toxin | cell reporter, cycloheximide protein synthesis inhibition counterscreen | max response, % | 300,000 compounds, 12% hits | AID 2314, 2010; in the data active = max response mostly above about 13%, no sharp cut-off; inactive = mostly below about 14%; note: read at 38.3 µM for the half of the compounds with a filed dose
AMA1-RON2 inh = qHTS for Inhibitors of AMA1-RON; Towards Development of Antimalarial Drug Lead: Primary Screen | Plasmodium falciparum AMA1 (3D7) - RON2 peptide interaction | AlphaScreen AMA1-biotinylated RON2 peptide binding | 360,000 compounds, 0.2% hits | Potency, µM (titrated, usually from 58.2 µM), hits mostly inhibitors; active = well fitted inhibition curve with a large enough effect; inconclusive = small, poorly fitted or top-dose-only effect; inactive = no such curve, though single readings can be large or run the other way; note: nearly all actives have a fitted effect of over 45% in size
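AMA1 (3D7) with his tag at 25 nM final met compounds first, then biotinylated RON2 peptide at 25 nM; detection used donor plus acceptor beads, 10 µg/mL apiece, read by AlphaScreen after 30 min at room temperature.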
Shiga inhibitor = A qHTS for Small Molecule Inhibitors of Shiga Toxin; inhibition, % at 38.7 µM; 290,000 compounds, 9.2% hits; AID 2315, 2010; Vero cells, Shiga toxin protein synthesis inhibition reporter; in the data active = inhibition mostly above about 28%, no sharp cut-off; inactive = mostly below about 43%
Large screens that a line does not name were inactive.

CCC(=O)c1cn(CC(=O)Nc2ccc(F)cc2)c2ccccc12	none (no result: Marburg entry inh, Lassa entry inh, CHX counter, Shiga inhibitor)
Cc1cc(C)n(-c2ccnc3cc(Cl)ccc23)n1	CHX counter 18 (no result: Marburg entry inh, Lassa entry inh)
Brc1c(CSc2nnc(-c3ccco3)o2)nc2ccccn12	Lassa entry inh inconclusive, CHX counter 22.3
O=C(N/N=C/c1ccc(O)cc1O)C(=O)N/N=C/c1ccc(O)cc1O	Marburg entry inh inconclusive, AMA1-RON2 inh inconclusive
CCN1CCN(c2oc(COc3ccc(-c4ccccc4)cc3)nc2C#N)CC1	CHX counter 20, AMA1-RON2 inh inconclusive
O=C(N/N=C/c1ccccc1[N+](=O)[O-])c1ccncc1	CHX counter 21, Shiga inhibitor 40
Cc1[nH]c(=O)[nH]c(=O)c1/C=N/NC(=O)[C@@H](N)CC(C)C	CHX counter 16 (no result: Marburg entry inh, Lassa entry inh)
Cc1cccc(C)c1NC(=O)CNC(=O)C1COc2ccccc2O1 (centres undefined)	none (no result: Marburg entry inh, Lassa entry inh, CHX counter, Shiga inhibitor)
COCCNC(=O)C1(C(F)(F)F)C/C(=C\Cc2ccccc2)CCCO1 (centres undefined)	none (no result: Marburg entry inh, Lassa entry inh, AMA1-RON2 inh)
CCCSc1ncc(Cl)c(C(=O)NCc2ccc(OC)cc2)n1	Marburg entry inh inconclusive (no result: CHX counter, AMA1-RON2 inh, Shiga inhibitor)
CCCN(C(=O)Cn1c(=O)oc2cc(Cl)ccc21)c1ccc(C(C)C)cc1	none (no result: CHX counter, AMA1-RON2 inh, Shiga inhibitor)
CCC1CCCCN1S(=O)(=O)c1ccc(C(=O)Nc2nnc(-c3cccs3)o2)cc1 (centres undefined)	Marburg entry inh inconclusive, Lassa entry inh inconclusive
COc1cc(C(=O)NCCC(c2ccccc2)c2ccccc2)cc(OC)c1OC	Marburg entry inh inconclusive, Lassa entry inh inconclusive
CCC(=O)Nc1cccc(NC(=S)NC(=O)c2cccc(C)c2)c1	Marburg entry inh inconclusive, Lassa entry inh inconclusive, CHX counter 60, Shiga inhibitor 114
Cc1ccc(S(=O)(=O)N2CCCc3cc(NS(=O)(=O)c4ccccc4)ccc32)cc1	Lassa entry inh 10µM (no result: Marburg entry inh, CHX counter, AMA1-RON2 inh, Shiga inhibitor)
FC(F)(F)c1nc2ccccc2nc1N/N=C\c1ccccc1	CHX counter 19, AMA1-RON2 inh inconclusive, Shiga inhibitor 94
O=C1CCCC/C1=C/Nc1ccc2c(c1)OCO2	CHX counter 30, Shiga inhibitor 109
O=C(NCCc1ccccc1)c1cc(-c2cccc(Cl)c2)on1	none (no result: CHX counter, AMA1-RON2 inh, Shiga inhibitor)
CC1C=C2OC(N)=C(C#N)C(c3ccncc3)C2C(=O)N1CCN(C)C (centres undefined)	none (no result: Lassa entry inh, CHX counter, AMA1-RON2 inh, Shiga inhibitor)
Cn1ccc(C(=O)OCC(=O)Nc2cccc3ccccc23)n1	none
COc1cc2oc(=O)cc(-c3cccc(-c4ccc(C(C)=O)cc4)c3)c2c(OC)c1OC	CHX counter 39, Shiga inhibitor active (no result: Marburg entry inh, Lassa entry inh, AMA1-RON2 inh)
Cc1c(C(=O)N(C)c2cccc(Cl)c2)cnn1-c1ccccc1	CHX counter 39, Shiga inhibitor 60 (no result: Marburg entry inh, Lassa entry inh)
Cn1c(-c2ccc3c(c2)OCO3)cc(=O)c2ccccc21	none (no result: Marburg entry inh, Lassa entry inh)
CCOc1ccc(NS(=O)(=O)c2ccc(C(=O)N(C)Cc3cccc(OC)c3OC)cc2)cc1	Marburg entry inh inconclusive, Lassa entry inh inconclusive
COc1ccccc1/C=C/C(=O)c1ccccc1	CHX counter 55, Shiga inhibitor 69 (no result: Marburg entry inh, Lassa entry inh)
CN1C(=O)NC(c2ccc(O)cc2)C(C(=O)c2cccs2)C1(O)C(F)(F)F (centres undefined)	Shiga inhibitor 111
O=C(Nc1ccc(Br)cn1)c1coc(=O)c(Br)c1	CHX counter 45, Shiga inhibitor 49
COC(=O)c1cc(OC)c(OC)cc1NCC(=O)Nc1cccc(C(F)(F)F)c1	Marburg entry inh 10µM
CCN(CC)S(=O)(=O)c1ccc2oc(C(=O)Nc3ccc(Br)cc3F)c(C)c2c1	none (no result: Marburg entry inh, CHX counter, AMA1-RON2 inh, Shiga inhibitor)
Nc1ccn(Cc2cccc(F)c2)n1	none (no result: Marburg entry inh, Lassa entry inh)
COc1ccc(C2CC(c3cccs3)=NN2C(=O)CCC(=O)O)cc1 (centres undefined)	none (no result: Marburg entry inh, Lassa entry inh, Shiga inhibitor)
CN(C)c1ccnc(Oc2ccccc2)c1C#N	none
COc1cc(CN2CCCC(N3CCN(c4ccccc4C)CC3)C2)ccc1O (centres undefined)	Marburg entry inh inconclusive
C/C(=N\NC(=S)NCc1ccccc1)c1cccc(Br)c1	Lassa entry inh inconclusive, CHX counter 49, Shiga inhibitor 68
Cc1cccc(-n2cnc(C(=O)NNC(=S)Nc3ccc(Cl)cc3)c2)n1	Marburg entry inh 11µM, Lassa entry inh inconclusive
CSc1nsc(SC)c1NC(=O)OCc1ccccc1	CHX counter 22
O=[N+]([O-])c1cccc(-c2nc(-c3ccccn3)no2)c1	CHX counter 46, Shiga inhibitor 72 (no result: Marburg entry inh, Lassa entry inh)
Cc1cc(NC(=O)CSc2nc3c(cc2C#N)CCC3)no1	Marburg entry inh inconclusive, Lassa entry inh inconclusive, CHX counter 29, Shiga inhibitor 97
O=C(Nc1ccc(CN2CCS(=O)(=O)CC2)cc1)c1ccc(Cl)cc1	CHX counter 16
O=C(C(c1ccccc1)c1ccccc1)N1CCCc2ccccc21	Marburg entry inh 14µM, CHX counter 30, Shiga inhibitor 119
